In the supplement of paper PMC12645437, “Orthogonal IMiD-Degron Pairs Induce Selective Protein Degradation in Cells” (ACS Chemical Biology, 2025):
Over roughly 8,300 sequences, “log2 fold change of degron read counts, EGFP-low vs EGFP+ sorted cells (limma voom), compound-induced degradation” has its median near -1.1; the highest 2% begin near 3.2. The sample holds the highest values, similar sequences and a random draw of the others, so the mix is not that of the screen.

T1: CRBN, Q96SW2
T1 chain: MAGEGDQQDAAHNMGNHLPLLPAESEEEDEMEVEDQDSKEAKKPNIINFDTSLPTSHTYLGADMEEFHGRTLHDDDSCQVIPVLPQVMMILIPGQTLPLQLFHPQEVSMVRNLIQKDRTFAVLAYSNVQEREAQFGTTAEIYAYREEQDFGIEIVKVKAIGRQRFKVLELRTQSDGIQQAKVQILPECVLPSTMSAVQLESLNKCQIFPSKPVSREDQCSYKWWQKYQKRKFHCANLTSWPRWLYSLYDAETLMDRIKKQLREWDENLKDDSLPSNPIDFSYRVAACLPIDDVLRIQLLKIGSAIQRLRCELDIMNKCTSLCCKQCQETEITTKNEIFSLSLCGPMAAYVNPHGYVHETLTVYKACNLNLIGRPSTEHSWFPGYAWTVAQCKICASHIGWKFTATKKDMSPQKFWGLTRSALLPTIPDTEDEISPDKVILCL

B1: 46F_47W_49N_50Q_52G_53R_54Q_55F_67L_, Q9UKT9 (peptide)
chain: FWCNQCGRQFTQKGNLLRHIKL
B2: 46F_47A_49E_50I_52G_53R_54N_55F_67L_, Q9UKT9 (peptide)
chain: FACEICGRNFTQKGNLLRHIKL
B3: 46F_47I_49N_50V_52G_53A_54L_55F_67L_, Q9UKT9 (peptide)
chain: FICNVCGALFTQKGNLLRHIKL
B4: 46F_47V_49D_50I_52G_53A_54L_55F_67L_, Q9UKT9 (peptide)
chain: FVCDICGALFTQKGNLLRHIKL
B5: 46F_47C_49P_50I_52G_53R_54F_55F_67L_, Q9UKT9 (peptide)
chain: FCCPICGRFFTQKGNLLRHIKL
B6: 46F_47G_49P_50I_52G_53H_54E_55F_67L_, Q9UKT9 (peptide)
chain: FGCPICGHEFTQKGNLLRHIKL
B7: 46F_47W_49N_50Q_52G_53H_54T_55F_67L_, Q9UKT9 (peptide)
chain: FWCNQCGHTFTQKGNLLRHIKL
B8: 46F_47Y_49E_50Q_52G_53A_54M_55F_67L_, Q9UKT9 (peptide)
chain: FYCEQCGAMFTQKGNLLRHIKL
B9: 46F_47F_49P_50I_52G_53A_54R_55F_67L_, Q9UKT9 (peptide)
chain: FFCPICGARFTQKGNLLRHIKL
B10: 46F_47C_49P_50I_52G_53A_54R_55F_67L_, Q9UKT9 (peptide)
chain: FCCPICGARFTQKGNLLRHIKL
B11: 46F_47Q_49P_50I_52G_53A_54R_55F_67L_, Q9UKT9 (peptide)
chain: FQCPICGARFTQKGNLLRHIKL
B12: 46F_47I_49P_50I_52G_53A_54R_55F_67L_, Q9UKT9 (peptide)
chain: FICPICGARFTQKGNLLRHIKL
B13: 46F_47T_49P_50I_52G_53A_54R_55F_67L_, Q9UKT9 (peptide)
chain: FTCPICGARFTQKGNLLRHIKL
B14: 46F_47D_49P_50I_52G_53A_54R_55F_67L_, Q9UKT9 (peptide)
chain: FDCPICGARFTQKGNLLRHIKL
B15: 46F_47A_49P_50I_52G_53A_54R_55F_67L_, Q9UKT9 (peptide)
chain: FACPICGARFTQKGNLLRHIKL
B16: 46F_47H_49P_50I_52G_53A_54R_55F_67L_, Q9UKT9 (peptide)
chain: FHCPICGARFTQKGNLLRHIKL
B17: 46F_47K_49P_50I_52G_53A_54R_55F_67L_, Q9UKT9 (peptide)
chain: FKCPICGARFTQKGNLLRHIKL
B18: 46F_47M_49P_50I_52G_53A_54R_55F_67L_, Q9UKT9 (peptide)
chain: FMCPICGARFTQKGNLLRHIKL

Molecular target: T1, CRBN, Q96SW2
Assay: log2 fold change of degron read counts, EGFP-low vs EGFP+ sorted cells (limma voom), compound-induced degradation; higher = more compound-induced degradation of the degron-EGFP fusion; degrons are variants of IKZF1/3 zinc finger 2; compound dose not given here
Conditions: Jurkat, 18 h
[1] = compound: compound 19 (5-tert-butyl-thalidomide)
[2] = compound: compound 22 (5-morpholino-thalidomide)
[3] = compound: compound 33 (diphenyl IMiD analogue)
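Also: pooled lentiviral library of zinc finger degron-EGFP fusions in mCherry-positive Jurkat cells, FACS-sorted after compound exposure, with degron abundance counted by next-generation sequencing.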

| Sequence | log2 fold change of degron read counts [1] | log2 fold change of degron read counts [2] | log2 fold change of degron read counts [3] | log2 fold change of degron read counts (compound: thalidomide) |
| --- | --- | --- | --- | --- |
| B1 | -1.77 | -1.3 | -1.46 | -1.87 |
| B2 | -0.441 | -1.8 | -2.25 | -1.66 |
| B3 | -2.12 | -1.66 | 0.0338 | -0.727 |
| B4 | -1.73 | -0.858 | -0.0343 | -0.433 |
| B5 | -0.555 | -0.77 | 0.987 | -0.278 |
| B6 | -1.93 | -2.76 | -2.07 | -2.26 |
| B7 | -1.74 | -2.28 | -2.22 | -1.67 |
| B8 | 0.643 | 1.04 | 0.255 | -1.7 |
| B9 | 3.13 | 3.35 | 1.51 | 1.26 |
| B10 | 2.53 | 2.75 | 1.8 | 2.55 |
| B11 | -0.209 | 2.05 | 1.18 | 3.55 |
| B12 | 0.0922 | 2.32 | 1.27 | 2.63 |
| B13 | 1.24 | 2.95 | 1.72 | 3 |
| B14 | 3.35 | 1.87 | 1.6 | 2.76 |
| B15 | 3.72 | 2.53 | -0.174 | 1.31 |
| B16 | 2.37 | 2.5 | 0.881 | 0.851 |
| B17 | -2.04 | -2.6 | -2.42 | -1.57 |
| B18 | -0.0501 | 0.185 | 1.05 | 1.11 |
